Measurements reported in the supplement of paper PMC6555819.

Test system: LXRa:RXRa (NR concentration 270 nM, RXRa partner concentration 90 nM)
Test: PBM binding z-score (relative to random genomic background probes); higher = stronger binding; sequences stand for … in GC…GCGATTGACAGCGTAGAATGAAGG
Procedure, shortened: (§1)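 Probes were double-stranded and carried 34-nt variable regions with direct-repeat seeds, single-nucleotide variants, half-site ablations and random human genomic background sequences, printed on custom Agilent 4×180K protein-binding microarrays. Arrays were incubated 1 h with ligand-free nuclear receptor dimers in PBS pH 7.4, 2% milk, 0.02% Triton X-100, 1 mM DTT, 0.2 mg/mL BSA and 0.4 mg/ml salmon testes DNA. Antibodies against each partner (one per run) detected binding, and scanned fluorescence was regression-normalized. Binding z-scores use the random background probes as reference.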

Row | Sequence | PBM binding z-score
1 | AGAATCAGGTTATTAAGATCAGGGAATTGCGGTC | 0.587
2 | TCGAGTAGGTTAGGGGTATTCAGAATGGCGTCGA | 0.298
3 | CCTACTGGGCCCTTCAGAGGTCATTGATCATATG | 3.83
4 | GAGACTGGGGCAAAGCAGGTTACCATAAGGTTGG | 0.532
5 | CCCACTGGGCCACGAAAGGTCATTGATTCAGTGA | 5.11
6 | CCAGACAGGTGAGAAGGTCACTCAGCCTCGATTA | 2.53
7 | ATCGAAAGCTCGTGAGGTGAGTATACAGAAAGGC | -0.537
8 | TCTAGTTGGTCAAAGGTCACACATTCGAAATGCG | 5.54
9 | TAGCGTAGGTCAGATCGGGCCAGTATACGCTATA | 1.36
10 | TCTGGTAGATCAAAGGTTAAGAAAGCCGAAGCCT | 2.1
11 | CGTCCAAGGTCAAGGTCAGTCAAAGAGACTCGAA | 5.91
12 | TCATATAGGTAAAGGTGAAAGTCGAACGATATGA | 1.27
13 | ACAGACAGGTGAGTGAAGGCAACTCAGCTGGACG | -0.412
14 | AGAATGAGGTTATTAAGCTCAGGGAATTGCGGTC | 1.14
15 | CGTCCAAGGTAAGCAGGTCAGTGAAAGCGACGTG | -0.0922
16 | ACTAGTTTGTCAGCTGAGGTCACACACAATTCGG | 3.38
17 | TCTTGTAGATCAGCAGGTTCAGAAAGCTGGCCAA | 0.323
18 | ACAGACAGGTGAGTGAAGGAAACTCAGCTGGACG | -0.517
19 | TCTTGTAGATCAAAAGAGGTTAAGAAAGTGCGCT | 3.35
20 | TTACCGAGGTGAAGGTCGTTGATCCCTCTGTAGA | 2.18

Row | Sequence | PBM binding z-score
21 | CCGAGTAGGTTATGAGGCATTCAGGCAACGGTGA | 0.0841
22 | CGAACTAGGTCATGCAGGACAGTGAATACATTGA | 2.17
23 | CGTCCAAGGTGAGAGAGGTCAGTGAATGCCGAGT | 2.18
24 | ACACGGAGGACAAAGGTCAGAGCTACGCCAGTGA | 4.33
25 | AGTCAAAGTTCGTCTAGGTAACGTAAGATATGCT | 1.16
26 | AAAACAGGGTCACTAGGCCAGAGTAGGTACGAAT | 4.02
27 | ACAGACAGGTGAGTGAAGGTAATTCAGCTGGACG | 0.102
28 | ATCTCTAGGTAACCAAGTTCAATGAATGCCGAAC | 1.63
29 | GGAACGAGGGCAAGTTGATAGCGGAGTTTGATGG | 0.00493
30 | ACCATTAGTTGAGACGAGGGCAACCGATAGGTTG | 0.177
31 | ATATGTAGGTTATCGGTTCATTCAGTTTGCGCAT | 1.84
32 | AGAATGAGGTTAAGAACAGGGAAACAGAATACAT | 1.7
33 | TCTCGGAGGCCACGAAAGGTCAGAGCTCGACATC | 5.27
34 | TCTAGTTGGTCAAAGGTCATACACTCGAAATGCG | 6.03
35 | CTAACTAGGTCAAGGACAGTGAATCTCCGCACGC | 2.43
36 | TTGCCTAGGTCAGATCGGGCCAGTATACGCTATA | 1.04
37 | ACTACTTGGTCAGCTGAGGTCACACACAATTCGG | 3.9
38 | CGTCCAAGGTCAGCAAGTCAGTGAAAGCGACGTG | 3.1
39 | CCTTTCGGGTCACGAGGTTATAGCACGACGAGCG | 4.87
40 | CGTCAAAATTCAACTAAGGTAACGTAAAGCACGC | 0.314

Test system: LXRa homodimer (NR concentration 270 nM)
Test: as above
Procedure, shortened: as §1

Row | Sequence | PBM binding z-score
41 | AGAATCAGGTTATTAAGATCAGGGAATTGCGGTC | 0.33
42 | TCGAGTAGGTTAGGGGTATTCAGAATGGCGTCGA | -0.105
43 | CCTACTGGGCCCTTCAGAGGTCATTGATCATATG | 5.02
44 | GAGACTGGGGCAAAGCAGGTTACCATAAGGTTGG | -0.00898
45 | CCCACTGGGCCACGAAAGGTCATTGATTCAGTGA | 5.17
46 | CCAGACAGGTGAGAAGGTCACTCAGCCTCGATTA | 0.729
47 | ATCGAAAGCTCGTGAGGTGAGTATACAGAAAGGC | -0.718
48 | TCTAGTTGGTCAAAGGTCACACATTCGAAATGCG | 3.96
49 | TAGCGTAGGTCAGATCGGGCCAGTATACGCTATA | -0.421
50 | TCTGGTAGATCAAAGGTTAAGAAAGCCGAAGCCT | 0.139
51 | CGTCCAAGGTCAAGGTCAGTCAAAGAGACTCGAA | 1.64
52 | TCATATAGGTAAAGGTGAAAGTCGAACGATATGA | -0.00869
53 | ACAGACAGGTGAGTGAAGGCAACTCAGCTGGACG | -0.593
54 | AGAATGAGGTTATTAAGCTCAGGGAATTGCGGTC | -0.316
55 | CGTCCAAGGTAAGCAGGTCAGTGAAAGCGACGTG | -0.204
56 | ACTAGTTTGTCAGCTGAGGTCACACACAATTCGG | 2.38
57 | TCTTGTAGATCAGCAGGTTCAGAAAGCTGGCCAA | -0.435
58 | ACAGACAGGTGAGTGAAGGAAACTCAGCTGGACG | -0.15
59 | TCTTGTAGATCAAAAGAGGTTAAGAAAGTGCGCT | -0.0772
60 | TTACCGAGGTGAAGGTCGTTGATCCCTCTGTAGA | -0.314

Row | Sequence | PBM binding z-score
61 | CCGAGTAGGTTATGAGGCATTCAGGCAACGGTGA | -0.0523
62 | CGAACTAGGTCATGCAGGACAGTGAATACATTGA | 0.149
63 | CGTCCAAGGTGAGAGAGGTCAGTGAATGCCGAGT | 0.878
64 | ACACGGAGGACAAAGGTCAGAGCTACGCCAGTGA | 1.74
65 | AGTCAAAGTTCGTCTAGGTAACGTAAGATATGCT | 0.363
66 | AAAACAGGGTCACTAGGCCAGAGTAGGTACGAAT | -0.0117
67 | ACAGACAGGTGAGTGAAGGTAATTCAGCTGGACG | -0.0483
68 | ATCTCTAGGTAACCAAGTTCAATGAATGCCGAAC | 1.7
69 | GGAACGAGGGCAAGTTGATAGCGGAGTTTGATGG | -0.352
70 | ACCATTAGTTGAGACGAGGGCAACCGATAGGTTG | 3.5e-05
71 | ATATGTAGGTTATCGGTTCATTCAGTTTGCGCAT | 1.33
72 | AGAATGAGGTTAAGAACAGGGAAACAGAATACAT | 0.291
73 | TCTCGGAGGCCACGAAAGGTCAGAGCTCGACATC | 1.95
74 | TCTAGTTGGTCAAAGGTCATACACTCGAAATGCG | 4.66
75 | CTAACTAGGTCAAGGACAGTGAATCTCCGCACGC | 0.51
76 | TTGCCTAGGTCAGATCGGGCCAGTATACGCTATA | -0.621
77 | ACTACTTGGTCAGCTGAGGTCACACACAATTCGG | 3.15
78 | CGTCCAAGGTCAGCAAGTCAGTGAAAGCGACGTG | -0.297
79 | CCTTTCGGGTCACGAGGTTATAGCACGACGAGCG | 0.634
80 | CGTCAAAATTCAACTAAGGTAACGTAAAGCACGC | 0.303
